Sampled rows, rich in hits. Any-hit rate of the full collection: about 5%.
LmPK inhibitor – LmPK (Leishmania mexicana) enzyme inhibition. Q27686. purified LmPK, Kinase-Glo ATP luminescence, 1 h. Potency, µM (series often up to 57.5 µM), for inactives: at the top dose activity change, negative = inhibition, hits mostly inhibitors. 290,000 tested, 0.37% active; further: potency means the concentration at half of the fitted maximal effect
Target sequence (Q27686 whole entry, looked up): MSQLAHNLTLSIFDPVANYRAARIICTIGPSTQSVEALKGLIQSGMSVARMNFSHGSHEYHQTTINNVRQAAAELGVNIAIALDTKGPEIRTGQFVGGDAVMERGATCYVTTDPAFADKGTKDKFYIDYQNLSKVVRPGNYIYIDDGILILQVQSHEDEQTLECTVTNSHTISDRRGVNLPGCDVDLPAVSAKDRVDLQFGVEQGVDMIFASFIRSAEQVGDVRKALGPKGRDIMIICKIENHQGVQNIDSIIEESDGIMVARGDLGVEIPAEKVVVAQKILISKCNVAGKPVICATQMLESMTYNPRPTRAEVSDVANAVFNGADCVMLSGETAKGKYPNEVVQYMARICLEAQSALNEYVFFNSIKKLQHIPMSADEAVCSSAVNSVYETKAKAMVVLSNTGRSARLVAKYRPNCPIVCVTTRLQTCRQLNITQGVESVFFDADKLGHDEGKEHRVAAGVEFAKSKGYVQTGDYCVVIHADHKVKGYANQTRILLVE
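Purified LmPK (0.1 nM) converted ADP (0.1 mM) to ATP with PEP (0.5 mM) in imidazole buffer pH 7.2 with KCl and MgCl2, 1 h at room temperature. ATP was read by Kinase-Glo luminescence; data normalized to uninhibited and no-enzyme controls.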
Vaccinia mCherry – inhibitors of vaccinia virus infection (mCherry reporter signal); Vaccinia virus mCherry reporter infection, fluorescence; Potency, µM (doses to about 36.5 µM), without a hit: at the top dose activity change, negative = inhibition, usual class: inhibitors; 310,000 tested, 0.63% active; AID 720579; calls by dose curve; tested in A549 cells; further: potency means the concentration at half of the fitted maximal effect; nearly all actives have a fitted effect of over 35% in size
VACV Venus inh – vaccinia inhibition (Venus reporter). Vaccinia virus Venus reporter expression, fluorescence. Potency, µM (top dose mostly 36.5 µM), for inactives: at the top dose activity change, negative = inhibition, hits mostly inhibitors. 330,000 tested, 0.46% active. AID 720580; calls by dose curve; tested in A549 cells; further: potency means the concentration at half of the fitted maximal effect; nearly all actives have a fitted effect of over 30% in size
TbPYK inhibitor – blocks Trypanosoma brucei pyruvate kinase. AID 624173. Q57TT1. TbPYK enzyme, Kinase-Glo Plus ATP luminescence, 45 min. 410,000 tested, 0.12% active. Potency, µM (highest dose often 76.8 µM), for the others: top-dose activity, negative = inhibition, usual class: inhibitors; further: potency means the concentration at half of the fitted maximal effect; nearly all actives have a fitted effect of over 50% in size
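Readout: single end-point luminescence (Kinase-Glo Plus, 10 min). Reaction conditions were TbPYK/substrate plus 130 uM ADP, 45 min at RT, pH 7.2 TEA buffer. No-enzyme wells served as controls, and data were normalized before concentration-response fitting.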
HCMV inh – blocks human cytomegalovirus replication | 410,000 tested, 4.5% active | HFF cells, HCMV-luciferase reporter, 72 h; stronger effect = lower value | activity change, negative = inhibition, % at 57.5 µM | AID 1259415; in the data active means activity change below about -60%; inconclusive means no clear call, values can overlap the other calls; inactive means above about -39%
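HFF cells seeded 16 h at 37C, treated with compounds, infected with luciferase-reporter HCMV at MOI 1 PFU/cell; luciferase read at 72 h post infection, normalized to buffer-only and Salinomycin controls.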
* marks the source's active call; other numbers are inactive results; i = inactive; ? = inconclusive; nt = no result given; [ ] = another dose, or the depositor's remark. Unless noted, the call rests on the fitted dose curve; in most records, active means well fitted curve in the direction sought with a large enough effect; inconclusive means small, poorly fitted or top-dose-only effect, or another doubt; inactive means no such curve, though single readings can be large; an effect the other way counts as inactive or inconclusive. On the % scale 0 is the no-effect control and ±100 the full control effect.

SMILES	LmPK inhibitor	Vaccinia mCherry	VACV Venus inh	TbPYK inhibitor	HCMV inh
CCC(=O)C1=C(c2ccc(OC)c(OC)c2)N(C(=O)CC)n2c(CC)nnc2S1	nt	1%[7.34 µM]	1%[7.34 µM]	1%	-63*
COc1cc(-c2noc(CCCC(=O)NCc3ccccc3)n2)cc(OC)c1OC	1%	nt	nt	1%	65
CCOc1cnc(-c2c(-c3c(Cl)cccc3Cl)noc2C)o1	5%	-9%	-18%	5%	-61*
COc1cc2c(cc1OC)n(CC(=O)Nc1ccccc1)c(=O)n1nc(-c3ccccc3)nc21	nt	-12%	-10%	3%	-21
CCN(CC)S(=O)(=O)c1cccc(C(=O)Nc2nc3cc4c(cc3s2)OCCO4)c1	14%	?	?	-1%	-98*
Cc1ccc(C)c(CN2C(=O)C(O)(c3c[nH]c4ccccc34)c3ccccc32)c1 (stereo unspecified)	nt	-20%	-21%	6%	-30
CCOc1ccccc1NC(=O)CSc1nc2c(c(=O)n(C)c(=O)n2C)n1C	-4%	-6%	3%	-6%	17
CSc1ccc(/C=C/c2nc3ccccc3n2S(=O)(=O)c2ccc(F)c(C)c2)cc1	nt	-13%	-19%	?	-36
C=CCn1c(SCC(O)Cn2c3ccccc3c3ccccc32)nnc1-c1ccco1 (stereo unspecified)	-3%	nt	-27%	4%	43
FC(F)(F)Oc1ccccc1C(c1nnnn1C1CCCC1)N1CCN(C/C=C/c2ccccc2)CC1 (stereo unspecified)	nt	i	-7%	1%	-20
CCOC(=O)C(NC(=O)c1ccccc1F)(Nc1cc(C)on1)C(F)(F)F (stereo unspecified)	-3%	-9%	-1%	?	-94*
CCN1CCN(Cc2ccc(NC(=O)c3ccc(C)c(NC(=O)c4nccnc4N)c3)cc2C(F)(F)F)CC1	-4%	?	?	3%	-73*
O=C(/C=C/c1cccc([N+](=O)[O-])c1)N1CCOCC1	0%	-8%	4%	-4%	-13
COc1ccc(O)c(/C=N/NC(=O)CN2CCS(=O)(=O)CC2)c1	-3%	3.2µM*	-1%	-2%	-10
Cc1cccc(NC(=O)c2nc(S(C)(=O)=O)ncc2Cl)c1	nt	-15%	-10%	3%	-108*
Cc1cc(C)c(S(=O)(=O)/N=C2\C=C(Nc3ccc(C(=O)O)cc3)C(=O)c3ccccc32)c(C)c1	-7%	?	?	?	-85*
O=C(COC(=O)c1cc(=O)[nH]c2ccccc12)c1ccccc1	-3%	-3%	-8%	2%	-5
Cc1cc(C)c(NC(=O)c2ccc3nccnc3c2)c(C)c1	nt	-5%	7%	0%	-72*
Cc1noc(C)c1C1(O)CCCCCCCCCCC1	0%	-18%	-9%	-12%	?
CSc1cccc(NC(=S)N2CCC(c3ccccc3)C2)c1 (stereo unspecified)	2%	-1%	-14%	4%	-82*
O=C(NCC1CCCO1)C1CCN(S(=O)(=O)c2cccnc2)CC1 (stereo unspecified)	-1%	nt	-2%	-12%	19
Cc1ccccc1N(Cc1cc(=O)[nH]c2ccccc12)C(=O)CCl	-7%	nt	nt	nt	-101*
COC(=O)c1ccc(Cl)cc1NC(=O)N1CC2CCCN2c2ccccc21 (stereo unspecified)	nt	-10%	-16%	-3%	0
COc1ccc(C2=Nn3c([n+](C)c4ccccc43)SC2)cc1	-3%	-15%	?	5%	-81*
CCOc1ccc(OCC)c(NC(=O)CN(C)S(=O)(=O)c2ccc3c(c2)CCCC(=O)N3)c1	nt	-23%	-14%	2%	-21
SMILES	LmPK inhibitor	Vaccinia mCherry	VACV Venus inh	TbPYK inhibitor	HCMV inh
C=CCSc1nnc(CNC(=O)c2ccccc2C)n1C(C)C	-12%	nt	nt	3%	-2
C/C(=N\NC(=O)C(C)Oc1ccc([N+](=O)[O-])cc1)c1ccccn1 (stereo unspecified)	-2%	nt	nt	-2%	-104*
Cc1cc(C(=O)Nc2ccccc2-c2nc(CNC(=O)c3ccccc3Cl)c(C)o2)c(C)o1	nt	i	-9%	nt	nt
O=C(Nc1ccccc1Oc1cccnc1)C1CCCN(C/C=C/c2ccccc2)C1 (stereo unspecified)	2%	0%	-21%	8%	20
Clc1ccc(C[n+]2c(-c3ccccc3)cc(-c3ccccc3)cc2-c2ccccc2)cc1	nt	-1%	?	-7%	-93*
S=C(Nc1ccc(Cl)cc1)Nc1cccc2cnccc12	0%	-10%	0%	-10%	-98*
COc1ccc2[nH]c(C(=O)N3CCNCC3)cc2c1OC	2%	-10%	-16%	-7%	117
C[C@H](CCC(=O)NCCS(=O)(=O)O)C1CC[C@H]2C3CC[C@@H]4C[C@H](O)CC[C@]4(C)C3C[C@H](O)[C@]12C (stereo partly specified)	nt	-10%	-13%	nt	nt
Cc1cc(Cl)nc(Cl)c1C(=O)N1CCOCC1	9%	-12%	-3%	-2%	105
COc1ccc(N(C(=O)/C=C\C(=O)Nc2ccc(Cl)cc2)C(C(=O)NCc2ccco2)c2ccc(C)cc2)cc1 (stereo unspecified)	nt	-24%	-19%	-6%	-40
O=C(Nc1ccc(SC(F)F)cc1)c1ccc2nccnc2c1	8%	-14%	-21%	-10%	-78*
c1ccc2c(Cc3c[nH]c4ccccc34)c[nH]c2c1	nt	-10%	-9%	nt	nt
CCC(NC(=O)Nc1ccc(OC)c(OC)c1)c1c(-n2cccc2)sc2c1CCN(C)C2 (stereo unspecified)	nt	-22%	-17%	-3%	-35
O=C(COC(=O)C1CC(=O)N(c2nc(-c3ccccc3)cs2)C1)c1ccccc1 (stereo unspecified)	4%	nt	nt	0%	73
COc1cc(C(=O)NC2CCCc3c2cnn3-c2ccccc2F)cc(OC)c1OC (stereo unspecified)	-1%	-2%	-13%	1%	-62*
Cn1ncc(SCc2ccccc2)c(Cl)c1=O	-2%	-10%	-19%	-1%	-80*
COc1ccc(-c2csc(NC(=O)CN3C(=O)C4CC=CCC4C3=O)n2)cc1OC (stereo unspecified)	nt	nt	nt	6%	-111*
Cc1ccc(-c2nc3c4ccccc4[nH]c(=O)n3n2)cc1	nt	-4%	-6%	-10%	78
CCc1ccc(-c2[nH]nc3nc(-c4ccc(OC)cc4)cc(C(=O)NCCc4ccc(OC)c(OC)c4)c23)cc1	nt	?	-22%	0%	-91*
COc1ccccc1NC(=O)Cc1csc(NC(=S)Nc2ccc(C)cc2)n1	1%	nt	nt	-5%	-102*
C#CCSc1nnc(-c2ccc(O)cc2)o1	-12%	-6%	-22%	-1%	-18
Cc1[nH]n(-c2ccccc2)c(=O)c1C(C[N+](=O)[O-])c1ccc(Br)cc1 (stereo unspecified)	4%	nt	-21%	-11%	-104*
